# Data: PubChem BioAssay (EPA / NIEHS)
# Several values for one entry are separate records, joined by “and”; a condition that tells them apart may be missing. Equal entries are not always repeated. Records with an inconclusive call do not appear. Some compounds were tested as several samples or in several runs, with calls that do not always agree. Activity calls are given as the source filed them. The calls were made as follows: active = hit-call score of the fitted dose curve at least 0.9, where 1 is the maximum; inconclusive = response in the unintended direction; inactive = score below 0.9.
# Molecular target: Cellular tumor antigen p53 (Homo sapiens) (UniProt P04637)
# Assay: TOX21_p53_BLA_p2_ratio: Tox21 HCT-116 p53 Agonism Beta-lactamase Assay, Ratio, Phase 2 (AID 2283592)
# Source text: TOX21_p53_BLA_p2 is a cell-based, single-readout assay that uses HCT116, a human intestinal cell line, […] in a 1536-well plate.TOX21_p53_BLA_p2_ratio is an assay readout measuring reporter gene via receptor activity and designed using inducible reporter (beta lactamase induction) detected with GAL4 b-lactamase reporter gene. The signal is derived from the ratio of cleaved (ch2) to uncleaved (ch1) reporter gene substrate used as the measure of target activity.Data from the assay component TOX21_p53_BLA_p2_ratio was analyzed into 1 assay endpoint. This assay endpoint, TOX21_p53_BLA_p2_ratio, was analyzed in the positive analysis fitting direction relative to DMSO as the negative control and baseline of activity. Using a type of inducible reporter, gain-of-signal activity can be used to understand changes in the reporter gene as they relate to the gene TP53. Furthermore, this assay endpoint can be referred to as a primary readout, because this assay has produced multiple assay endpoints and this ratio serves a reporter gene function to understand target activity. To generalize the intended target to other relatable targets, this assay endpoint is annotated to the DNA binding intended target family, where the subfamily is tumor suppressor.
# Thawing Method: Place 14 mL of pre-warmed thaw medium into a 15 mL of conical tub. Remove the vial of cells to be thawed from liquid nitrogen and thaw rapidly by placing at 37C in a water bath with gentle agitation for 1-2 minutes. Decontaminate the vial by wiping with 70% ethanol before opening in a biological safety cabinet. Transfer the vial contents drop-wise into 14 mL of thaw medium in a sterile 15-mL conical tub. Centrifuge cells at 900 rpm for 4 minutes and resuspend in thaw medium. Transfer contents to the T75 tissue culture flask containing Thaw Medium and place flask in a humidified 37C/5% CO2 incubator. Switch to growth medium at first passage.Propagation Method: Aspirate medium, rinse once in DPBS, add 0.25% Trypsin/EDTA and swirl to coat the cell evenly. Add an equal volume of Growth Medium to inactivate Trypsin after 2-3 minutes incubation at 37C. Centrifuge cells at 900 rpm for 4 minutes and resuspend in growth medium. Cell should be passage or fed at least twice a week.Assay Protocol: Harvest cells from culture in growth medium and resuspend in assay medium. 2.2 Dispense 4000 cells/5 uL/well into 1536-well black/clear bottom plates using a Multidrop dispenser. After the cells were incubated at 37C for 5 hours, 23 nL of compounds dissolved in DMSO were transferred to the assay plate by a PinTool resulting in a 217-fold dilution. Incubate the plates for 16 hours at 37C, 5% CO2. Add 1 uL of 6X LiveBLAzer FRET B/G (CCF4-AM) Substrate Mixture to each well using a BioRAPTR dispenser and incubate the plates at room temperature for 2 hours. Measure fluorescence intensity at 460 and 530 nm emission and 405 nm excitation by an Envision detector. Data is expressed as the ratio of 460nm/530nm emissions. Add 4 uL of Cell-titer Glo to each well using BioRAPTR and incubate the plates at room temperature for 2 hours. Measure fluorescence intensity by a VewLux plate reader.
# Chain of Cellular tumor antigen p53 (Homo sapiens) (P04637 whole entry, looked up): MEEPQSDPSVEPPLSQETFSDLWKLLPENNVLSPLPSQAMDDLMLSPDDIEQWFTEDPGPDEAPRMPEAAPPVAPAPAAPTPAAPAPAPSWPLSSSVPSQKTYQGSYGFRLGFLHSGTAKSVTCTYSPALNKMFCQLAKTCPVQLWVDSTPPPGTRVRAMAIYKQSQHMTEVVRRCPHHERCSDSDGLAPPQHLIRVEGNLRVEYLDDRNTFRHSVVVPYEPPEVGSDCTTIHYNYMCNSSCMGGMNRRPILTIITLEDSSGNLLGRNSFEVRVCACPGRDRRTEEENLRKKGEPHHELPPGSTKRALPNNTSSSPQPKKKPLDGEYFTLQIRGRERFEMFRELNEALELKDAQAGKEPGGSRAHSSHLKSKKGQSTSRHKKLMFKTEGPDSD
SMILES,outcome,AC50
O=C1CC2(CCCC2)CC(=O)N1CCNCC1COc2ccccc2O1 (stereo not given),inactive,
CCOC(CN1CCN(CC(C)C(=O)c2ccccc2)CC1)c1ccccc1 (stereo not given),inactive,
Oc1cccc(-c2c3nc(c(-c4cccc(O)c4)c4ccc([nH]4)c(-c4cccc(O)c4)c4nc(c(-c5cccc(O)c5)c5ccc2[nH]5)CC4)C=C3)c1,,26.1 µM (active) and 33.8 µM (active)
CN(C)C(=O)Oc1cccc([N+](C)(C)C)c1,inactive,
CC1=C(/C=C/C(C)=C/C=C/C(C)=C/C(=O)Nc2ccc(O)cc2)C(C)(C)CCC1,inactive,62.4 µM (active)
CCCN(CCC)C(=O)C(CCC(=O)OCCCN1CCN(CCOC(=O)Cc2c(C)n(C(=O)c3ccc(Cl)cc3)c3ccc(OC)cc23)CC1)NC(=O)c1ccccc1 (stereo not given),inactive,
O=c1[nH]c(=O)n([C@H]2C[C@H](O)[C@@H](CO)O2)cc1Br,inactive,
Brc1ccccc1-c1ccccc1,inactive,
O=C(O)c1ccc(Cl)c(Cl)c1,inactive,
O=C(Nc1ccc(Br)cc1)c1cc(Br)c(Br)s1,inactive,
OCCCC1CCCCC1,inactive,
CCCCCCC/C=C/C=O,inactive,
Nc1ncnc(Nc2ccccc2)n1,inactive,
NS(=O)(=O)c1cc2c(cc1C(F)(F)F)NCNS2(=O)=O,inactive,
COc1cc2c(N3CCN(C(=O)Nc4ccc(OC(C)C)cc4)CC3)ncnc2cc1OCCCN1CCCCC1,,35.5 µM (active)
CNC(=O)CN(CCN(CCN(CC(=O)[O-])CC(=O)NC)CC(=O)[O-])CC(=O)[O-].O.[Gd+3],inactive,
COc1ccc(NC(C)=O)cc1,inactive,
COC(=O)[C@H]1[C@H]2C[C@@H]3c4[nH]c5cc(OC)ccc5c4CCN3C[C@H]2C[C@@H](OC(=O)/C=C/c2cc(OC)c(OC)c(OC)c2)[C@@H]1OC,inactive,
[O]=[Bi],inactive,
CCc1oc2ccccc2c1C(=O)c1cc(I)c(O)c(I)c1,,7.59 µM (active)

SMILES,outcome,AC50
CN1CCN(CCCN2c3ccccc3Sc3ccc(C(F)(F)F)cc32)CC1,inactive,
O=C(O)c1ccncc1,inactive,
C[C@H]1C[C@H]2[C@@H]3CCC4=CC(=O)C=C[C@]4(C)[C@@]3(F)[C@@H](O)C[C@]2(C)[C@@]1(O)C(=O)CCl,inactive,
Cc1cc(Nc2ccc(O)cc2)ccc1N,inactive,
CNCCCC1c2ccccc2C=Cc2ccccc21,inactive,
CCCNC(C)C(=O)Nc1c(C)csc1C(=O)OC (stereo not given),inactive,
CC(C)NCC(O)c1ccc2ccccc2c1 (stereo not given),inactive,
C/C=C1\NC(=O)[C@H]2CSSCC/C=C/[C@H](CC(=O)N[C@H](C(C)C)C(=O)N2)OC(=O)C(C(C)C)NC1=O (stereo not given in full),,0.00463 µM (active)
CC1=C(CC=O)C(C)(C)CCC1,inactive,
C=C[C@]1(C)C[C@@H](OC(=O)CSCCN(CC)CC)[C@]2(C)[C@H](C)CC[C@]3(CCC(=O)[C@H]32)[C@@H](C)[C@@H]1O,inactive,
Nc1nccs1,inactive,
CCCCCCNC(=O)n1cc(F)c(=O)[nH]c1=O,,0.77 µM (active)
COC(=O)CCCCCCCC(=O)OC,inactive,
C[N+](C)(CCOc1ccccc1)Cc1cccs1,inactive,
CC1=C(C(=O)OC(C)C)C(c2cccc([N+](=O)[O-])c2)C(C(=O)OC2CN(C(c3ccccc3)c3ccccc3)C2)=C(N)N1 (stereo not given),,18.3 µM (active)
O=C(Cl)c1cc(Cl)cc(Cl)c1,inactive,
O=C(Cn1ccnc1[N+](=O)[O-])NCc1ccccc1,inactive,
NCCS,inactive,
CCCn1cnc2c1c(=O)n(CCCCC(C)=O)c(=O)n2C,inactive,
